# Laboratory results: the supplement of paper PMC10037445
# In all, about 2,900 compounds were measured (“NF-kB SEAP reporter activity, fold change vs agonist alone”: median about 0.99, highest 2% from about 2.6 on). The sample holds the highest values, similar compounds and a random draw of the others, so the mix is not that of the screen.
# Columns and labels:
# [1] = system: RAW-Dual; assay: NF-kB SEAP reporter activity, fold change vs agonist alone; cytotoxicity flag (confluency mask): not cytotoxic; higher = enhanced NF-kB activity
# In short: (§1)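 Supernatant from RAW-Dual macrophages was read after 20 hours for IRF by QuantiLuc luminescence and for NF-κB by QuantiBlue absorbance at 620 nm. The cells (50,000 cells/well in DMEM, 384-well plates, 37 °C, 5% CO2) had received 50 nL of library stock by pin tool and, 1 h later, a PRR agonist. Reporter activity is expressed relative to agonist-alone wells as fold change, and wells were flagged cytotoxic if IncuCyte confluency was under 70% of agonist controls in both mask sets.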
# [2] = system: RAW-Dual; assay: NF-kB SEAP reporter activity, fold change vs agonist alone; higher = enhanced NF-kB activity; conditions: cytotoxicity flag (confluency mask): not cytotoxic
# In short: as §1
# [3] = agonist: ODN 1826 (TLR9) 0.5 ug/mL
# [4] = agonist: Pam2CSK4 (TLR2/6) 0.1 ug/mL
# [5] = agonist: Pam3CSK4 (TLR2/1) 0.1 ug/mL
# [6] = library stock concentration (final ~1000-fold dilution): 10 mM, agonist: Imiquimod (TLR7) […]
# [7] = library stock concentration (final ~1000-fold dilution): 10 mM, agonist: MPLA (TLR4) […]
compound,measurement,setting,value
COC(C)Cn1c(=O)n(C)c2cnc3ccc(-c4cncc(C(C)(C)O)c4)cc3c21 (stereo not given) (library stock concentration (final ~1000-fold dilution): 10 mM),NF-kB SEAP reporter activity,[1]; agonist: LPS (TLR4) 0.1 ug/mL,1.84
same,NF-kB SEAP reporter activity,[1]; [3],1.26
same,NF-kB SEAP reporter activity,[1]; [4],0.476
same,NF-kB SEAP reporter activity,[1]; [5],1.03
CC(=O)c1c(C)c2cnc(Nc3ccc(N4CCNCC4)cn3)nc2n(C2CCCC2)c1=O.O=S(=O)(O)CCO (library stock concentration (final ~1000-fold dilution): 10 mM water),NF-kB SEAP reporter activity,[1]; agonist: LPS (TLR4) 0.1 ug/mL,1.71
same,NF-kB SEAP reporter activity,[1]; [3],0.449
same,NF-kB SEAP reporter activity,[1]; [4],0.752
same,NF-kB SEAP reporter activity,[1]; [5],1.29
CC(=O)c1c(C)c2cnc(Nc3ccc(N4CCNCC4)cn3)nc2n(C2CCCC2)c1=O.O=S(=O)(O)CCO,NF-kB SEAP reporter activity,"[2]; library stock concentration (final ~1000-fold dilution): 10 mM water, agonist: Imiquimod (TLR7) […]",0.674
same,NF-kB SEAP reporter activity,"[2]; library stock concentration (final ~1000-fold dilution): 10 mM water, agonist: MPLA (TLR4) […]",1.09
CCC(Nc1ncnc2[nH]cnc12)c1nc2cccc(F)c2c(=O)n1-c1ccccc1 (stereo not given) (library stock concentration (final ~1000-fold dilution): 10 mM),NF-kB SEAP reporter activity,[1]; agonist: LPS (TLR4) 0.1 ug/mL,1.27
same,NF-kB SEAP reporter activity,[1]; [3],1.08
same,NF-kB SEAP reporter activity,[1]; [4],0.969
same,NF-kB SEAP reporter activity,[1]; [5],0.843
CCC(Nc1ncnc2[nH]cnc12)c1nc2cccc(F)c2c(=O)n1-c1ccccc1 (stereo not given),NF-kB SEAP reporter activity,[2]; [6],0.75
same,NF-kB SEAP reporter activity,[2]; [7],0.952
CC(NC(=O)c1ncnc(N)c1Cl)c1ncc(C(=O)Nc2cc(C(F)(F)F)c(Cl)cn2)s1 (stereo not given) (library stock concentration (final ~1000-fold dilution): 10 mM),NF-kB SEAP reporter activity,[1]; agonist: LPS (TLR4) 0.1 ug/mL,0.632
same,NF-kB SEAP reporter activity,[1]; [3],0.495
same,NF-kB SEAP reporter activity,[1]; [4],0.383
same,NF-kB SEAP reporter activity,[1]; [5],0.417
CC(NC(=O)c1ncnc(N)c1Cl)c1ncc(C(=O)Nc2cc(C(F)(F)F)c(Cl)cn2)s1 (stereo not given),NF-kB SEAP reporter activity,[2]; [6],0.623
same,NF-kB SEAP reporter activity,[2]; [7],0.876
O=C1C(Cc2ccc(O)cc2)N2C(=O)CCN(C(=O)NCc3ccccc3)C2CN1Cc1cccc2ccccc12 (stereo not given),NF-kB SEAP reporter activity,[2]; [6],1.45
same,NF-kB SEAP reporter activity,[2]; [7],2.26
O=C1C(Cc2ccc(O)cc2)N2C(=O)CCN(C(=O)NCc3ccccc3)C2CN1Cc1cccc2ccccc12 (stereo not given) (library stock concentration (final ~1000-fold dilution): 10 mM),NF-kB SEAP reporter activity,[1]; agonist: LPS (TLR4) 0.1 ug/mL,3.72
same,NF-kB SEAP reporter activity,[1]; [3],1.08
same,NF-kB SEAP reporter activity,[1]; [4],0.484
same,NF-kB SEAP reporter activity,[1]; [5],0.63
CNCCN1CCC(OCc2ccccc2)CC1.Cl.Cl,NF-kB SEAP reporter activity,[2]; [6],1.55
same,NF-kB SEAP reporter activity,[2]; [7],0.921
CNCCN1CCC(OCc2ccccc2)CC1.Cl.Cl (library stock concentration (final ~1000-fold dilution): 10 mM),NF-kB SEAP reporter activity,[1]; agonist: LPS (TLR4) 0.1 ug/mL,1.03
same,NF-kB SEAP reporter activity,[1]; [3],1.45
same,NF-kB SEAP reporter activity,[1]; [4],0.877
same,NF-kB SEAP reporter activity,[1]; [5],1.53
CC1OC(OC2C(Oc3cc(O)c(C(=O)CCc4ccc(O)cc4)c(O)c3)OC(CO)C(O)C2O)C(O)C(O)C1O (stereo not given) (library stock concentration (final ~1000-fold dilution): 10 mM),NF-kB SEAP reporter activity,[1]; agonist: LPS (TLR4) 0.1 ug/mL,0.867
same,NF-kB SEAP reporter activity,[1]; [3],0.991
same,NF-kB SEAP reporter activity,[1]; [4],0.784
same,NF-kB SEAP reporter activity,[1]; [5],1.06
CC1OC(OC2C(Oc3cc(O)c(C(=O)CCc4ccc(O)cc4)c(O)c3)OC(CO)C(O)C2O)C(O)C(O)C1O (stereo not given),NF-kB SEAP reporter activity,[2]; [6],0.957
same,NF-kB SEAP reporter activity,[2]; [7],1.03
